Experimental data from the supplement of paper PMC11732987, “Enantioselective OTUD7B fragment discovery through chemoproteomics screening and high-throughput optimisation” (Communications Chemistry, 2025).

Key:
Assay in all cases: log2 ratio of Biotin-Ahx-Ub-VS probe labelling (fragment/DMSO); higher = less target engagement (more negative = stronger competition), active = hit call of the paper (q ≤ 0.05, log2 ratio ≤ -1)
Settings in all cases: compound concentration: 200 uM; treatment time: 3 h
USP42 = target: T1, USP42 (UniProt Q9H9J4)
T1 sequence (whole entry): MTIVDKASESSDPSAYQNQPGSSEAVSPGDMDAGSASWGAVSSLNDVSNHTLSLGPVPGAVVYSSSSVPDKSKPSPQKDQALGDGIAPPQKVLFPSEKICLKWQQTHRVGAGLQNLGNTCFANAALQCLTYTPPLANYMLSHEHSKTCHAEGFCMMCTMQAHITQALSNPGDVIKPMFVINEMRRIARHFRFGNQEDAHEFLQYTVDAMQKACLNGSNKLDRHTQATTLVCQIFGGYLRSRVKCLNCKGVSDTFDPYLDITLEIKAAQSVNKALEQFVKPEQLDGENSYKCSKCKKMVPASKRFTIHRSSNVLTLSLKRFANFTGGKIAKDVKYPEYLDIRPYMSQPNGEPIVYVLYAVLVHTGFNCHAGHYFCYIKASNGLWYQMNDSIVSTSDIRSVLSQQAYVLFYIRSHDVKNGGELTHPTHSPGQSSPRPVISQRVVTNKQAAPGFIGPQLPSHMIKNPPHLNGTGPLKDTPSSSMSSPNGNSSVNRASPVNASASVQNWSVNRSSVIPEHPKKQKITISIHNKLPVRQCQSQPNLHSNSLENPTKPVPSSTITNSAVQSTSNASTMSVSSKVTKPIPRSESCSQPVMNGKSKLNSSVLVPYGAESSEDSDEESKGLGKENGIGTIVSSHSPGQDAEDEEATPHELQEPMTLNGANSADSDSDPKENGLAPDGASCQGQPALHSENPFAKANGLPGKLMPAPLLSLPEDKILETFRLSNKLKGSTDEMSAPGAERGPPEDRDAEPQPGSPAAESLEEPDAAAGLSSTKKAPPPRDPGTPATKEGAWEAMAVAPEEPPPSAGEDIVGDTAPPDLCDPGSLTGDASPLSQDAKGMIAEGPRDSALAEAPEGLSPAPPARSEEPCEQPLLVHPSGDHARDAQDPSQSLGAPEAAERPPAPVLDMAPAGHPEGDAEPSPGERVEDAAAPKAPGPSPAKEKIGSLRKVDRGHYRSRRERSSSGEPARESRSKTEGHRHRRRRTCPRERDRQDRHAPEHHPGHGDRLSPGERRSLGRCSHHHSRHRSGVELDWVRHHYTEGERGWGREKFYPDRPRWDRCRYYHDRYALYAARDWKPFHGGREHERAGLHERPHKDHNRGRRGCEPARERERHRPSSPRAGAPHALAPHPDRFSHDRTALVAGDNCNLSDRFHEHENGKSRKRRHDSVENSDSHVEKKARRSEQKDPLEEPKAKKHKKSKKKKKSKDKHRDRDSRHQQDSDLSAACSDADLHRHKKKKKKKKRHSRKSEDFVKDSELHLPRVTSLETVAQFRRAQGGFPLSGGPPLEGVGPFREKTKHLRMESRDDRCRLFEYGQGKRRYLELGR
Outline: (§1)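 Triplicate samples of HEK293T lysate, 495 µg each, received fragment at 200 µM or vehicle for 3 h, followed by Biotin-Ahx-Ub-VS (0.5 µM final) for 1 h. After NeutrAvidin enrichment of labelled DUBs and LysC/trypsin digestion, peptides were run by diaPASEF LC-MS/MS. The values are average log2 fragment/vehicle ratios from global-median-normalised Spectronaut label-free quantities, tested by unpaired t-test on proteins having ≥2 unique peptides.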

USP46 = USP46 (UniProt P62068)
Sequence of USP46 (P62068 whole entry): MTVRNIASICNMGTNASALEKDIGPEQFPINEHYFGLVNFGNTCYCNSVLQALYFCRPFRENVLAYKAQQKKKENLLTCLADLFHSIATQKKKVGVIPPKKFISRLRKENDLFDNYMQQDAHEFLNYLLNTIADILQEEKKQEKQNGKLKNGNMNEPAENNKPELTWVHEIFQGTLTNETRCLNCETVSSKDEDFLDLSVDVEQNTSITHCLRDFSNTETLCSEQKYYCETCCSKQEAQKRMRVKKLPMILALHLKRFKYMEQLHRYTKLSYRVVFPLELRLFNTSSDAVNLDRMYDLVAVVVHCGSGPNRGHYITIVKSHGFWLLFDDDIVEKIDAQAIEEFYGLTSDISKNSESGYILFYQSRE
Outline: as §1

USP47 = target: T2, USP47 (UniProt Q96K76)
T2 sequence (whole entry): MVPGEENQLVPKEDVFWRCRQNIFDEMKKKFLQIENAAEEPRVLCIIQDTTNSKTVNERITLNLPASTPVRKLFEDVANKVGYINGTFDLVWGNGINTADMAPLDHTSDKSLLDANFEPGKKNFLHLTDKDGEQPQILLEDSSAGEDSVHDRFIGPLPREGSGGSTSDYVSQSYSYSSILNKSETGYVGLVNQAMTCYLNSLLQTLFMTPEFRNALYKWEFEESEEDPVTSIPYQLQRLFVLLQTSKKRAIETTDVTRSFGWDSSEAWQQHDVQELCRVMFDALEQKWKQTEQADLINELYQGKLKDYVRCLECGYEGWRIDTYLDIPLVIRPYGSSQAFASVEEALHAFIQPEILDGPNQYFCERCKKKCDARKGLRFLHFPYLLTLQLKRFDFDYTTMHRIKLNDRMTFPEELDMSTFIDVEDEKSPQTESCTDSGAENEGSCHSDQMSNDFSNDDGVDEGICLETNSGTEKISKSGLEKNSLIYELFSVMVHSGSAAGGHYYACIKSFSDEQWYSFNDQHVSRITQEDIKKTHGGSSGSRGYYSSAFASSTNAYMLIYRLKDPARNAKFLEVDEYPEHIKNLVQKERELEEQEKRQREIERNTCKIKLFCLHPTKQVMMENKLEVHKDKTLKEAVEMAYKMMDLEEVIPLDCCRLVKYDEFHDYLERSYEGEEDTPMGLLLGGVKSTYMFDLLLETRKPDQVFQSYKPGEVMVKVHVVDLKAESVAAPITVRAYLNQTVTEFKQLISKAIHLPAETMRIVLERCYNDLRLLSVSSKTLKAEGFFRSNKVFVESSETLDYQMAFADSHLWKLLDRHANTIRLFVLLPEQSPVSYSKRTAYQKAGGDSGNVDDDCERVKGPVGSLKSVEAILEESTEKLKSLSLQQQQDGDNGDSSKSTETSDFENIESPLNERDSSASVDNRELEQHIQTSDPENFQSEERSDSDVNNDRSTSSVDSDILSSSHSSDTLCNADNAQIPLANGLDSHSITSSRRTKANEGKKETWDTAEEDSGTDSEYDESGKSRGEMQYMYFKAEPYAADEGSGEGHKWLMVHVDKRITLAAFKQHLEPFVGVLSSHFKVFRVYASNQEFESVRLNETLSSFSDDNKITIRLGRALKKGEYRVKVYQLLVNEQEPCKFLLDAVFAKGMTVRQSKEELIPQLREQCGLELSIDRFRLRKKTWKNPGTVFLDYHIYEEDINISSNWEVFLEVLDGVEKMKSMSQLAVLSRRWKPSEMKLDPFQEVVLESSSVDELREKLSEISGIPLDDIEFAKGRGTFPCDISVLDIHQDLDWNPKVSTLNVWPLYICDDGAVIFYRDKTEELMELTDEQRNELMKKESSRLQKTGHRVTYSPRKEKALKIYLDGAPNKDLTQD
Outline: as §1

USP48 = target: T3, USP48 (UniProt Q86UV5)
T3 sequence (whole entry): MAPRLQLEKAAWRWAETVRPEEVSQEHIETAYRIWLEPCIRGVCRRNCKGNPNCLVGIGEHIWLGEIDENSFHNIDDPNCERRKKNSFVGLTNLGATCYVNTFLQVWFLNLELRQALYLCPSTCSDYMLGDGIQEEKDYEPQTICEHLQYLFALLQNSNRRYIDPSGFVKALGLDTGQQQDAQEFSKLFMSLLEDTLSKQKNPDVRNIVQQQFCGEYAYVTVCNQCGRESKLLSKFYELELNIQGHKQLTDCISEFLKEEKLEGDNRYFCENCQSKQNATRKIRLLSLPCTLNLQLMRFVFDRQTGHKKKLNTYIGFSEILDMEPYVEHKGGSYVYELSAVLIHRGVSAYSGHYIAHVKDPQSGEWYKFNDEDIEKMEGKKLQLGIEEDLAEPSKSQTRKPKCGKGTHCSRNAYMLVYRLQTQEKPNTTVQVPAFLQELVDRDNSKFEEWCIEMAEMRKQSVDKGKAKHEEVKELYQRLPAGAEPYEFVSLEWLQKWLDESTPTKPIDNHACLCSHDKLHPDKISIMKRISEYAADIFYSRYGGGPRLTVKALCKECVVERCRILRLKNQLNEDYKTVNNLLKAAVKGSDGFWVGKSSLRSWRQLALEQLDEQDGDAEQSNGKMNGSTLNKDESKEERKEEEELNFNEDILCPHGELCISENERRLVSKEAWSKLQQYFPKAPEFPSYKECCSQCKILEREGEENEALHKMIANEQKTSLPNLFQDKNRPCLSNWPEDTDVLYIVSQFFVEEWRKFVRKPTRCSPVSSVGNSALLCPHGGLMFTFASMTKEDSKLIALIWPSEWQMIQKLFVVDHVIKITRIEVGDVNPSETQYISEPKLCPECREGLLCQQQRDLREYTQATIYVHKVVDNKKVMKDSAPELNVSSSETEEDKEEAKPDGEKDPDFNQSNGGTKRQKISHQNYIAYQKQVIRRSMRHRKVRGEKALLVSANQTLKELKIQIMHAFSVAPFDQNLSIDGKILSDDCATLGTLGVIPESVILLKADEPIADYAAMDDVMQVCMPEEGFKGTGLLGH
Outline: as §1

USP5 = target: T4, USP5 (UniProt P45974)
T4 sequence (whole entry): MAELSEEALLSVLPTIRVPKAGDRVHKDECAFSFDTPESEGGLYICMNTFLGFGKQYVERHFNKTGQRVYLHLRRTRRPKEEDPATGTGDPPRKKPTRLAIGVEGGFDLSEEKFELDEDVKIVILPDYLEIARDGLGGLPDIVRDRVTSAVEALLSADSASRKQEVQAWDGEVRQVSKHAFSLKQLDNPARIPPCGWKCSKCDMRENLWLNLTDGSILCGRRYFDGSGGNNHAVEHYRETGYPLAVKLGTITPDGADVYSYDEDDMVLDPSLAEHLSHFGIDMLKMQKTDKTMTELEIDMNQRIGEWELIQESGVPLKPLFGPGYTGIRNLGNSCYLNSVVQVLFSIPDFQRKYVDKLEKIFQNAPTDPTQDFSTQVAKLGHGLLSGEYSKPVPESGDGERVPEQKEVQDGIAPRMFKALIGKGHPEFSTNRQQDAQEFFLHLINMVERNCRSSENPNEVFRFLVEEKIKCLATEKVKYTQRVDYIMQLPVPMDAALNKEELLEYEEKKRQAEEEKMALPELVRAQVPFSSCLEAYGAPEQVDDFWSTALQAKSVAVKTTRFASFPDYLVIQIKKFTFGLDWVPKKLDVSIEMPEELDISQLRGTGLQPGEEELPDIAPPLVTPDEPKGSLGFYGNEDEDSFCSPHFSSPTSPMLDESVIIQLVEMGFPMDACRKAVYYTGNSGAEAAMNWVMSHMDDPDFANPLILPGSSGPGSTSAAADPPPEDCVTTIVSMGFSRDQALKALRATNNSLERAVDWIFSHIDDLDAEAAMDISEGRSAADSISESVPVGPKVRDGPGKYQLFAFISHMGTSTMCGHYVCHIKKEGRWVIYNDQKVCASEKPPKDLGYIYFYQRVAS
Outline: as §1

USP54 = USP54 (UniProt Q70EL1)
Outline: as §1

USP7 = USP7 (UniProt Q93009)
Sequence of USP7 (Q93009 whole entry, looked up): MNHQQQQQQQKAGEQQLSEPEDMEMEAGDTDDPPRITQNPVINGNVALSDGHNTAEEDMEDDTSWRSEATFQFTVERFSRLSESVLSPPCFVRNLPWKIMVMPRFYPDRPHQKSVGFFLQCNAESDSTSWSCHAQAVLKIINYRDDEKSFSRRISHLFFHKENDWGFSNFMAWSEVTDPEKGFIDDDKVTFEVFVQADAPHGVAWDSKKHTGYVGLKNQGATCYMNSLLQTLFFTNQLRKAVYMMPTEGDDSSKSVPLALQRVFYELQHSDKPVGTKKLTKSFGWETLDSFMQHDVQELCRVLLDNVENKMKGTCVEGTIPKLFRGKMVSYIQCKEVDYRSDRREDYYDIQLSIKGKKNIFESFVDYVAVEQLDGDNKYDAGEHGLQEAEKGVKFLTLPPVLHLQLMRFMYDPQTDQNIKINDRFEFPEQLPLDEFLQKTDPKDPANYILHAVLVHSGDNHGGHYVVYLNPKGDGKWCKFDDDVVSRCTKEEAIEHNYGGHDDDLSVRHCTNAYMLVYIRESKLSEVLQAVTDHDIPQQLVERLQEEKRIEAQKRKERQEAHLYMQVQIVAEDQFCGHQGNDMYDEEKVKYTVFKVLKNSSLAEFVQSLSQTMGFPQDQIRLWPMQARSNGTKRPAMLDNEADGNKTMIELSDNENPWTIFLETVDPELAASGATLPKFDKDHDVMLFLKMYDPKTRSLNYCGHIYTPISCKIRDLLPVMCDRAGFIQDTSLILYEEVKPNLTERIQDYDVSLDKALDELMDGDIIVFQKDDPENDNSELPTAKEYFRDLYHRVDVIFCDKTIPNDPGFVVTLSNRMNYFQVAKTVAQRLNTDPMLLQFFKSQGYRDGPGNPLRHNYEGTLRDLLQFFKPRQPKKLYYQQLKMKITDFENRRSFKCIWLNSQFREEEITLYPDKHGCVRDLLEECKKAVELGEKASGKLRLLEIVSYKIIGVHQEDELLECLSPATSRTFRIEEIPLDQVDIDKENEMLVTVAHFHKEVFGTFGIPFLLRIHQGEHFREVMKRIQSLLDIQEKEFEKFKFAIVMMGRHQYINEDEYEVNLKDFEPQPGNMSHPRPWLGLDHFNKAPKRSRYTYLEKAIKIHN
Outline: as §1

USP8 = target: T5, USP8 (UniProt P40818)
T5 sequence (whole entry): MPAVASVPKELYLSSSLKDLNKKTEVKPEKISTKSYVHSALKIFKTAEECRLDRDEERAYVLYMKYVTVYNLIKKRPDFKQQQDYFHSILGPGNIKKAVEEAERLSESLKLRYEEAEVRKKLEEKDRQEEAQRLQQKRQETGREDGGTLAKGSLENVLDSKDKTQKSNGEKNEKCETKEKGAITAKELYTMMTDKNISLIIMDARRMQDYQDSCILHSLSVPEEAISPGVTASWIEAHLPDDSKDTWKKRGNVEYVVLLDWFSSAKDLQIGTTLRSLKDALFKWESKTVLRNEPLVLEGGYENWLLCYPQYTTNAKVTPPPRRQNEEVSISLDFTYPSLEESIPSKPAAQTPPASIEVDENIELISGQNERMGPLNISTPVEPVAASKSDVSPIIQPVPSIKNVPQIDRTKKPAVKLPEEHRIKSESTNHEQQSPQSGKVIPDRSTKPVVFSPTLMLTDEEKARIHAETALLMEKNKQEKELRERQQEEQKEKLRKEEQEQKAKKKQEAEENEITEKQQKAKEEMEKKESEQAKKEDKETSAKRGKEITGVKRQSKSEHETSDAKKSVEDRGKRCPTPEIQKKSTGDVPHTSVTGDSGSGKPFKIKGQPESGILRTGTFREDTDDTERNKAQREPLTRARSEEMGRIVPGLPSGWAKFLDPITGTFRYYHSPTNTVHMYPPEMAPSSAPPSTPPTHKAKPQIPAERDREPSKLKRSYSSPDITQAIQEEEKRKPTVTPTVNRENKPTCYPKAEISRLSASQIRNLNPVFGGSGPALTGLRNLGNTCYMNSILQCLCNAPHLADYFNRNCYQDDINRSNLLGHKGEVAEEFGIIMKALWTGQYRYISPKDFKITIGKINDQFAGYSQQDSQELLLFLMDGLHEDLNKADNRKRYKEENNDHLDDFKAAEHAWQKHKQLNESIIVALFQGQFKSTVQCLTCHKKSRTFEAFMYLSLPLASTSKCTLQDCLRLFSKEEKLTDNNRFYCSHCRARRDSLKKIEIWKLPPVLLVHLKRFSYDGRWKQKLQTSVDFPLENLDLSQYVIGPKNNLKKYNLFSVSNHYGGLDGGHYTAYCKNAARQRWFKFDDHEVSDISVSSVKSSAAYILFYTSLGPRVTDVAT
Outline: as §1

USP9X = USP9X (UniProt Q93008)
Sequence of USP9X (Q93008 whole entry): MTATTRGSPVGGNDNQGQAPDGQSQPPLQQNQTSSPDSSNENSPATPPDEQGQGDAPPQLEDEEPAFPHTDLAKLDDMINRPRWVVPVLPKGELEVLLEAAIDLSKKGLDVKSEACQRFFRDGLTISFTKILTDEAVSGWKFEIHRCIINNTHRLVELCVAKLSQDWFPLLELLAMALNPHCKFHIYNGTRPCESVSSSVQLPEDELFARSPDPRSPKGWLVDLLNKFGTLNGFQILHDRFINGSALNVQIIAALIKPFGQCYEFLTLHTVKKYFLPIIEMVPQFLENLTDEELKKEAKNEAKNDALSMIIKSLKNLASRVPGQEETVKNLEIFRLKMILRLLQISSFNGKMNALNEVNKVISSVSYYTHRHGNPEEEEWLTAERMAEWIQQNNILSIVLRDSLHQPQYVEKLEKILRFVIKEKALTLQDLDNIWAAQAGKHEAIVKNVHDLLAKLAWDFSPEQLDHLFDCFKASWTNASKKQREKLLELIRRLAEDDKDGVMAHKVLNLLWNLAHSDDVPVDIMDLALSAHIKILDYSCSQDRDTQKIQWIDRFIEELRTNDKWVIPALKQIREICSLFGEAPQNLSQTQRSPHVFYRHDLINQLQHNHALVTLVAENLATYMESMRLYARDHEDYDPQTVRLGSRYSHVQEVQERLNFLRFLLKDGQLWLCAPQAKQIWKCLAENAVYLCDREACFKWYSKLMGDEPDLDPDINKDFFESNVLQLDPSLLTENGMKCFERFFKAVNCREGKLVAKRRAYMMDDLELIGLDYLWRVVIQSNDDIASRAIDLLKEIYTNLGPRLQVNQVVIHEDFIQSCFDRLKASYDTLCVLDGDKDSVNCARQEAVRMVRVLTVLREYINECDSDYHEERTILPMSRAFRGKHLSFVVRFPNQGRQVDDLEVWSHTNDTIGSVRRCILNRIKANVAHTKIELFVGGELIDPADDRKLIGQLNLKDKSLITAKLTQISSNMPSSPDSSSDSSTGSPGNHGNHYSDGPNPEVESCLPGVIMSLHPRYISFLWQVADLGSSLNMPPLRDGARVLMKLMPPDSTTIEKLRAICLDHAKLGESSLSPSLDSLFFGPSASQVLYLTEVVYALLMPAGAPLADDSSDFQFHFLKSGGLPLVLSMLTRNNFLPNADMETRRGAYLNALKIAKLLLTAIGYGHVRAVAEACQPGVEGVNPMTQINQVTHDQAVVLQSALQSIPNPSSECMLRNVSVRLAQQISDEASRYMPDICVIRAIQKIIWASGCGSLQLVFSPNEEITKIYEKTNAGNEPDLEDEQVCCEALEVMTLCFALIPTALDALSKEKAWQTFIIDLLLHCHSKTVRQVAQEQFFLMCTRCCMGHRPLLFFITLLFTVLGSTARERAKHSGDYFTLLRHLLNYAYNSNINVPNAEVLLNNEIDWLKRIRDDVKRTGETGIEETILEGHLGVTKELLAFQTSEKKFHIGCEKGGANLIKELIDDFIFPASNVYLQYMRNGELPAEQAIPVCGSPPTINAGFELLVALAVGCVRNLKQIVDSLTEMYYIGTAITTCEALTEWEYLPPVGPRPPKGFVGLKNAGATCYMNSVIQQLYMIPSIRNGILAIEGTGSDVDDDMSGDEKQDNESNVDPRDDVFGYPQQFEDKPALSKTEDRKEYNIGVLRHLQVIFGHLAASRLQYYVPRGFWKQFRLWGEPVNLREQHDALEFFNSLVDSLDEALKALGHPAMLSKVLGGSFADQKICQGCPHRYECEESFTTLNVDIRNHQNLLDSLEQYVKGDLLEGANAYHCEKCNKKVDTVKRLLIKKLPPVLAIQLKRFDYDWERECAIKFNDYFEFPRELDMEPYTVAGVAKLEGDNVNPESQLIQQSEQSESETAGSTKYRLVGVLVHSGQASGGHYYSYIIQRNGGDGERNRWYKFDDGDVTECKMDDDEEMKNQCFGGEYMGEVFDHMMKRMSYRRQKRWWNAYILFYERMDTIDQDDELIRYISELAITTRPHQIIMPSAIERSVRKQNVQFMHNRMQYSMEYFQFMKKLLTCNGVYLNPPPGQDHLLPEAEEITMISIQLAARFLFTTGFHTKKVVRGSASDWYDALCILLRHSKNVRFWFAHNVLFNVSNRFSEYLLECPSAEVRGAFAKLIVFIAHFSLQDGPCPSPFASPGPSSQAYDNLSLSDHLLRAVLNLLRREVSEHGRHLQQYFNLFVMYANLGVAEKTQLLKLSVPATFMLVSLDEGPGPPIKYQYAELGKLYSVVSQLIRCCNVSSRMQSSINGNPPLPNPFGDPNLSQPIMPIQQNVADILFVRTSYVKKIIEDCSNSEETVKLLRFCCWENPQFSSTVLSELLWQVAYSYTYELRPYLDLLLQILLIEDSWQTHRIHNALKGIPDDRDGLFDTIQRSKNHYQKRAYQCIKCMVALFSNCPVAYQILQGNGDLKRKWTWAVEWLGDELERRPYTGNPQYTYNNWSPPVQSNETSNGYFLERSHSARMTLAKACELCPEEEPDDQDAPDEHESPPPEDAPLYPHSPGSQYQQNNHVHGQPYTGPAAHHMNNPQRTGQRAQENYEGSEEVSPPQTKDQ
Outline: as §1

UniProt O00487 = target: UniProt O00487
Sequence of UniProt O00487 (O00487 whole entry): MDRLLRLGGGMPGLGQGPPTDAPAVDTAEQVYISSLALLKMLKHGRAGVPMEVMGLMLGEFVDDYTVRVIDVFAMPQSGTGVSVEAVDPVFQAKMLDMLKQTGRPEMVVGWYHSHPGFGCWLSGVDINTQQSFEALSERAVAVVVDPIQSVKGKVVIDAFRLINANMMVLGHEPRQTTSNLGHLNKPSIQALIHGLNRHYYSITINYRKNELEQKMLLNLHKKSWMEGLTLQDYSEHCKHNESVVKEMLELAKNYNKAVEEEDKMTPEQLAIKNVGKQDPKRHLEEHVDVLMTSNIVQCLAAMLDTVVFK
Outline: as §1

Measured: log2 ratio of Biotin-Ahx-Ub-VS probe labelling

Cl.O=C(CCl)N1CCn2ncc(O)c2C1
inactive: USP42 -0.139 | USP46 -0.686 | USP47 -0.0187 | USP48 -0.559 | USP5 0.0938 | USP54 0.44 | USP7 -0.81 | USP8 -0.577 | USP9X -0.396 | UniProt O00487 -0.395
